# Screening data (PubChem)
# Only some compounds are listed: those with a hit (about 19% of all), similar ones and a draw of the others.
# VP16 counter = Gal4-VP16 reporter inhibition counter-screen. Drosophila S2 Gal4-VP16 UAS-luciferase, luminescence, 20 h. Potency, µM (highest dose often 53.6 µM), for the others: top-dose activity, negative = inhibition, most hits filed as inhibitors. 3.5% of 310,000 active;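 also: Gal4-VP16 expression switched on by copper sulfate through the metallothionein promoter; nearly all actives have a fitted effect of over 50% in size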
# DT40 TDP1 no CPT = qHTS for Inhibitors of human tyrosyl-DNA phosphodiesterase 1 (TDP1): qHTS in cells in absence of CPT; DT40 Tdp1-/- hTDP1 cells, no CPT, ATP luminescence, 48 h; Potency, µM (top dose mostly 46.2 µM), without a hit: at the highest dose activity change, negative = growth inhibition, hits mostly inhibitors; 15% of 420,000 active; AID 686978, 2013; also: nearly all actives have a fitted effect of over 55% in size
#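 Camptothecin absent (DMSO only). Human TDP1-complemented DT40 knockout cells, 400 cells/well, 37 °C for minimum 48 hr; ATP measured via CellTiter-Glo, 30 min dark incubation, luminescence.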
# TDP1 inh = TDP1 (human) enzyme inhibition; recombinant TDP1, AlphaScreen DNA substrate cleavage; Potency, µM (highest dose often 130 µM), for the others: top-dose activity change, negative = inhibition, usual class: inhibitors; 0.28% of 350,000 active; Q9NUW8; AID 485290; also: nearly all actives have a fitted effect of over 40% in size
# Target sequence (Q9NUW8 whole entry, looked up): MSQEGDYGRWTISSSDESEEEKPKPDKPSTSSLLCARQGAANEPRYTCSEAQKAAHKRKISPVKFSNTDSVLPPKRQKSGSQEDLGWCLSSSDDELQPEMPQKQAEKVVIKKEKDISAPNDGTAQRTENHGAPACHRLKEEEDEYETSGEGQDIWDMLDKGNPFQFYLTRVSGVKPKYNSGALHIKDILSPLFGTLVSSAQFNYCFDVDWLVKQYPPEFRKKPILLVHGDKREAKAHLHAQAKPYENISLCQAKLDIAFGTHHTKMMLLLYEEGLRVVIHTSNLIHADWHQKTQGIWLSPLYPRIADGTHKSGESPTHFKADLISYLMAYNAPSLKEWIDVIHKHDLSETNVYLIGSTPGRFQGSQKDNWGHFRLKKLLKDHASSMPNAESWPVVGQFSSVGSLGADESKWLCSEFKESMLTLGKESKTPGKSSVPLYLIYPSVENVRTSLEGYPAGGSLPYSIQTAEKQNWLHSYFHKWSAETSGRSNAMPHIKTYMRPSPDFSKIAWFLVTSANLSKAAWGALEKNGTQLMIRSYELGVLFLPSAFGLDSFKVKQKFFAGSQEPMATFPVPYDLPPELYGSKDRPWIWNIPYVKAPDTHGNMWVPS
#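 Recombinant E. coli-expressed Tdp1 (1 nM) preincubated with compound 15 min at RT, then 5'-biotin/3'-phosphotyrosine-FITC DNA substrate (15 nM) added for 5 min. AlphaScreen beads (10 ug/ml) added, 10 min RT; tyrosine-FITC cleavage read as signal loss.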
# TDP1 cell CPT = DT40-hTDP1 cell growth loss with CPT. 12% of 420,000 active. AID 686979. Potency, µM (series often up to 46.2 µM), for inactives: top-dose activity change, negative = growth inhibition, hits mostly inhibitors. chicken DT40 Tdp1-/-;hTDP1 cells + 20 nM CPT, ATP luminescence, 48 h; also: nearly all actives have a fitted effect of over 55% in size
#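 Chicken DT40 Tdp1-/- cells complemented with human TDP1, 400 cells/well, exposed to compounds plus 20 nM camptothecin for at least 48 h at 37 C; viability read as ATP content by CellTiter-Glo luminescence.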
# RORgamma inh = ROR gamma (mouse) transcription inhibition | AID 2551 | Drosophila S2 Gal4-RORgamma UAS-luciferase reporter, 20 h | Potency, µM (highest dose often 53.6 µM), inactives show top-dose activity change, negative = inhibition, actives largely listed as inhibitors | 5.4% of 310,000 active | P51450; also: nearly all actives have a fitted effect of over 60% in size
#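 Drosophila Schneider cells stably carrying a metallothionein-driven Gal4 DBD–ROR gamma fusion and a UAS-Photinus luciferase reporter were exposed to compound for 1 hr, then induced with copper sulfate (700 uM final) for 20 hr at ambient temperature before luminescence reading.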
# Starred values were filed as active, the others as inactive; ? = inconclusive; nt = no result given; [ ] = dose if it differs, or a comment. Calls follow the shape of the dose curve; as a rule, active = well fitted curve in the direction sought with a large enough effect; inconclusive = small, poorly fitted or top-dose-only effect, or another doubt; inactive = no such curve, though single readings can be large; an effect the other way counts as inactive or inconclusive. % is scaled to controls: 0 for no effect and ±100 for the full control effect; potency is read from the fitted curve at half-maximal effect.
SMILES,VP16 counter,DT40 TDP1 no CPT,TDP1 inh,TDP1 cell CPT,RORgamma inh
CCN1CCn2c3c(c4cc(Cl)ccc42)CCCC31 (stereo not given),8.4%,?,7.3%,?,20.1%
O=C(O)c1ccc(-n2nnnc2SCc2ccccc2)cc1,-6.0%,0.1%,4.7%,2.6%,10.8%
CCNC(=S)NNC(=O)c1ccoc1C,-8.9%,-4.2%,3.9%,2.9%,-33.6%
O=C(CN1C(=O)COc2ccc(S(=O)(=O)N3CCCCCC3)cc21)N1CCN(c2ccc(F)cc2)CC1,nt,20.6µM*,11.5%,23.1µM*,nt
CCN(CC)CCCn1c(=S)[nH]c2ccc(Cl)cc2c1=O,?,-2.2%,2.8%,-4.2%,11.2µM*
O=C(CSc1nc(-c2cccs2)cc(C(F)(F)F)n1)NCCCn1ccnc1,-11.2%,-0.4%,7.8%,-10.8%,-3.9%
CC1CCN(c2nnc(-c3cccs3)c3ccccc23)CC1,?,?,4.4%,25.9µM*,?
Cc1ccc2nc(C(C)(C)C)c(Cc3cccc(Cl)c3)n2c1,nt,18.4µM*,nt,16.4µM*,nt
CCOC(=O)c1c(CC(C)C)csc1NC(=O)COC(=O)c1cnc(C)cn1,nt,9.2%,nt,-5.2%,nt
O=C(Nc1cccc(C(F)(F)F)c1)c1ccc2c(c1)nnn2C1CCCC1,nt,8.2µM*,0.0%,?,nt
COc1cc(/C=C(\C#N)C(=O)NC2CCCCC2C)ccc1OS(=O)(=O)c1ccc(C)cc1 (stereo not given),11.2µM*,16.4µM*,2.6%,?,?
COc1ccc(-c2sc3cc(OC)c(OC)cc3c2C#CCO)cc1,nt,?,-2.3%,18.4µM*,nt
Cc1ccc2onc(CNC(=O)Nc3ccccc3C#N)c2c1,nt,-9.2%,0.0%,1.5%,nt
COCCCNc1nc2c(c(=O)n(Cc3ccc(Cl)cc3)c(=O)n2C)n1C,-9.4%,-57.2%,nt,-15.3%,?
COc1cc(C(=O)Nc2ccc(S(=O)(=O)NC(C)C)cc2)cc(OC)c1OC,1.9%,-23.4%,2.0%,-7.4%,3.2%
O=C(NC(=S)Nc1ccccc1)c1ccc(-c2ccccc2)cc1,4.47µM*,18.4µM*,4.7%,?,3.55µM*
CCOc1ccc(Cl)cc1-c1cc(C(=O)NC2CCCCC2)[nH]n1,nt,16.4µM*,nt,18.4µM*,nt
O=C1CCCN1c1ccc(CNS(=O)(=O)c2ccc(F)cc2)cc1,2.0%,-24.6%,6.5%,-19.0%,?
COc1cc(C(=O)N/N=C/c2coc3ccccc3c2=O)cc(OC)c1OC,4.0%,-9.5%,nt,-15.8%,15.2%
CCCCCCCNC(=O)C1(CC2CC(c3cccc(Br)c3)=NO2)CCN(C(=O)CCCCCBr)CC1 (stereo not given),nt,25.9µM*,1.7%,23.1µM*,nt
CCc1cccc(NC(=O)C2CCCN2S(=O)(=O)c2ccc3nc(-c4ccccc4)[nH]c3c2)c1 (stereo not given),nt,8.2µM*,7.7%,7.31µM*,nt
CC1(Oc2ccc(CC#N)cc2)CCN(Cc2ccc(-n3ccnc3)cc2)C1 (stereo not given),nt,13µM*,nt,?,nt
CC(=O)NC(CC(=O)OCC(=O)c1ccc(NC(=O)CC(C)C)cc1)c1ccccc1 (stereo not given),nt,3.4%,44.7µM*,-19.0%,nt
COc1ccc(NC(=O)CSc2nc(-c3cccs3)cc(C(F)(F)F)n2)c(OC)c1,nt,20.6µM*,-3.2%,16.4µM*,nt
CCNC(=O)C/C(C)=N/NC(=O)C12CC3CC(CC(C3)C1)C2,-14.3%,-5.4%,3.0%,-4.7%,-26.9%
SMILES,VP16 counter,DT40 TDP1 no CPT,TDP1 inh,TDP1 cell CPT,RORgamma inh
COC(=O)Nc1ccc(S(=O)(=O)NC2CCS(=O)(=O)C2)cc1 (stereo not given),-3.0%,-17.1%,nt,-5.8%,9.0%
Cc1ccc(C(=O)NNC(=O)c2ccc3ccccc3c2O)cc1,10µM*,?,nt,23.8%,14.1µM*
COc1cccc(OCc2nc3ccccc3[nH]2)c1,-6.8%,?,3.7%,13µM*,?
COC(=O)c1sc2ccccc2c1NC(=O)c1ccc(S(=O)(=O)N2CCCCC2)cc1,-2.5%,?,-2.6%,-11.1%,9.0%
CCCC[C@@H]1CNCCN1CC1(c2ccccc2)CC1,nt,11.6µM*,1.8%,11.6µM*,nt
COc1cc(NC(=O)C2(C)CCN2C(=O)C(C)C)cc(OC)c1OC (stereo not given),nt,-0.6%,nt,-4.7%,nt
